Compounds without any hit were thinned out: in the full panel of roughly 79,000, 15% have a hit. Values without a mark were called inactive. Calls of active or inactive are those of the source. Rule as the data show it: active = growth inhibition above about 70%; inactive = the rest.
Test: NCI Yeast Anticancer Drug Screen. Data for the rad50EPP+ strain (AID 151);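 also: 0% = growth of vehicle-treated control cultures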
Settings: S. cerevisiae rad50 mutant strain, at 100.0 µM, hits give high values
Procedure, shortened: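 Vehicle-normalised growth inhibition; rad50EPP+ yeast strain, altered in DNA damage repair, compound-treated.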

Row | SMILES | growth inhibition
1 | O=P(NC1CCCCC1)(OCc1ccccc1)OCc1ccccc1 | 7%
2 | COc1oc(C(=O)NC2CCCCC2)c(-c2ccc(Cl)cc2)c1S(=O)(=O)c1ccccc1 | -11%
3 | C[Si](C)(C)/C=C/CCNC(C#N)c1ccccc1 (stereo not given) | 74% (active)
4 | CCOc1ccc(NC(=O)C2=C(C)NC(C)=C(C(=O)Nc3ccc(OCC)cc3)C2c2cccc([N+](=O)[O-])c2)cc1 | -4%
5 | CN(C)CCOC1(Cc2ccc(F)cc2)CCC(C(C)(C)C)CC1 (stereo not given) | 68%
6 | CC(=O)Nc1ccc2c(c1)Cc1cc(N=C3C=CC(=O)O3)ccc1-2 | 99% (active)
7 | O=C1C=C(Cl)C(=O)C(c2ccc(Cl)cc2)=C1 | 96% (active)
8 | CNCCCNc1c2ccccc2nc2cccc([N+](=O)[O-])c12 | 98% (active)
9 | CCCCCCCCCCCC(O)S(=O)(=O)O (stereo not given) | 58%
10 | CC(C)OC(=O)c1ccc(CCc2cc(O)c(Br)cc2O)cc1 | 94% (active)
11 | CCc1cc(O)c(Cl)c(C)c1Cl | 90% (active)
12 | C(=Nc1ccc(-c2cc(-c3ccccc3)nc3ccc4ccccc4c23)cc1)c1ccccc1 | 6%
13 | CSc1nc(C)c(CCOC(C)=O)c(N=P(c2ccccc2)(c2ccccc2)c2ccccc2)n1 | 13%
14 | CS(=O)(=O)SCc1ccc([N+](=O)[O-])cc1 | 97% (active)
15 | COC1=C(OC)C(=O)C(Sc2ccc3ccccc3c2)=CC1=O | 97% (active)
16 | COc1nc2c(c(=O)n1C)N=C(c1ccccc1)[C@H](C(CC(=O)c1ccccc1)c1ccccc1)C(c1ccccc1)N2 (stereo not given in full) | -35%
17 | Cc1cc(-c2cc(C)c(O)c(C(C)(C)C)c2)cc(C(C)(C)C)c1O | -4%
18 | Nc1cc(N)c(N=Nc2cccc3c(S(=O)(=O)O)cccc23)cc1N=Nc1cc([N+](=O)[O-])ccc1O | 38%

Row | SMILES | growth inhibition
19 | Nc1ccc(F)cc1S | 97% (active)
20 | Brc1ccccc1-c1ncc(-c2ccccc2)o1 | 62%
21 | COc1cc(C2SCC(=O)N2c2ccc(-c3ccc(-n4c(-c5ccccc5)nc5ccccc5c4=O)cc3)cc2)ccc1O (stereo not given) | 27%
22 | Nc1ncnc2c1ncn2C1OC(CO)CC1O (stereo not given) | 0%
23 | COc1cc(CSc2ccc(O)cc2)cc(O)c1O | 0%
24 | CCOC(=O)C1N=[N+](c2ccccc2)C(=O)/C1=C\n1c(=S)[nH]c2ccc([N+](=O)[O-])cc21 (stereo not given) | 6%
25 | O=C(NNc1ccccc1)c1ccc(Cl)c(Cl)c1 | 74% (active)
26 | Cc1ccc(CC2(OCCN(C)C)CCC(C(C)(C)C)CC2)cc1 (stereo not given) | 97% (active)
27 | C[C@]12CC[C@H](O)CC1=CC[C@@H]1C2CC[C@]2(C)C(=O)NC(=O)CC12 (stereo not given in full) | 93% (active)
28 | CCCC/C=C/C(C)(C(=O)OCC)C(=O)OCC | 16%
29 | CCc1c(Cl)c(C)cc(O)c1Cl | 89% (active)
30 | O=C(/C=C(/c1ccccc1)N1CCCCC1)c1ccccc1 | 31%
31 | CCCC(=O)Oc1ccc(/C=N/NC(N)=S)nc1 | -9%
32 | CCc1nc2ccc(NCCN(C)C)c3c(=O)c4ccccc4n1c23 | 71% (active)
33 | Cc1sc2ccc3ccccc3c2[n+]1C | 10%
34 | COc1c(O)c(C=O)c(Br)c(C=O)c1O | 99% (active)
35 | Cc1ccc(Cl)cc1NC(=O)OCCN(C)C(=O)Nc1cc(Cl)ccc1C | -11%
36 | Cc1nc2ccccc2nc1NNc1ccccc1 | 84% (active)

Test: NCI Yeast Anticancer Drug Screen. Data for the mgt1 strain (AID 153)
Settings: S. cerevisiae mgt1 mutant growth inhibition; at 1.2 µM; hits give high values
Procedure, shortened: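 Vehicle-normalized growth inhibition is determined in mgt1 yeast, a strain selected for a defined alteration in DNA repair or cell cycle control.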

Row | SMILES | growth inhibition [%]
37 | CN(C)c1ccc(C2CC(C)(O)Oc3cc4c(cc32)OCO4)cc1 (stereo not given) | -2
38 | COc1oc(C(=O)NC2CCCCC2)c(-c2ccc(Cl)cc2)c1S(=O)(=O)c1ccccc1 | -21
39 | C[Si](C)(C)/C=C/CCNC(C#N)c1ccccc1 (stereo not given) | -14
40 | CCOc1ccc(NC(=O)C2=C(C)NC(C)=C(C(=O)Nc3ccc(OCC)cc3)C2c2cccc([N+](=O)[O-])c2)cc1 | -1
41 | CC1(C)CC(=O)C(/C=N/c2nc(-c3ccccc3)cs2)=C(O)C1 | -1
42 | CC(=O)Nc1ccc2c(c1)Cc1cc(N=C3C=CC(=O)O3)ccc1-2 | 9
43 | O=C1C=C(Cl)C(=O)C(c2ccc(Cl)cc2)=C1 | 2
44 | CNCCCNc1c2ccccc2nc2cccc([N+](=O)[O-])c12 | 18
45 | CCCCCCCCCCCC(O)S(=O)(=O)O (stereo not given) | -3
46 | CC(C)OC(=O)c1ccc(CCc2cc(O)c(Br)cc2O)cc1 | 55
47 | CCc1cc(O)c(Cl)c(C)c1Cl | 14
48 | C(=Nc1ccc(-c2cc(-c3ccccc3)nc3ccc4ccccc4c23)cc1)c1ccccc1 | 21
49 | CSc1nc(C)c(CCOC(C)=O)c(N=P(c2ccccc2)(c2ccccc2)c2ccccc2)n1 | 10
50 | COC1=C(OC)C(=O)C(Sc2ccc3ccccc3c2)=CC1=O | -46
51 | COc1nc2c(c(=O)n1C)N=C(c1ccccc1)[C@H](C(CC(=O)c1ccccc1)c1ccccc1)C(c1ccccc1)N2 (stereo not given in full) | -53
52 | Cc1cc(-c2cc(C)c(O)c(C(C)(C)C)c2)cc(C(C)(C)C)c1O | -49
53 | Nc1cc(N)c(N=Nc2cccc3c(S(=O)(=O)O)cccc23)cc1N=Nc1cc([N+](=O)[O-])ccc1O | -19

Row | SMILES | growth inhibition [%]
54 | Nc1ccc(F)cc1S | -15
55 | Brc1ccccc1-c1ncc(-c2ccccc2)o1 | 15
56 | COc1cc(C2SCC(=O)N2c2ccc(-c3ccc(-n4c(-c5ccccc5)nc5ccccc5c4=O)cc3)cc2)ccc1O (stereo not given) | 1
57 | Nc1ncnc2c1ncn2C1OC(CO)CC1O (stereo not given) | -37
58 | COc1cc(CSc2ccc(O)cc2)cc(O)c1O | 1
59 | CCOC(=O)C1N=[N+](c2ccccc2)C(=O)/C1=C\n1c(=S)[nH]c2ccc([N+](=O)[O-])cc21 (stereo not given) | -1
60 | CNC(=O)OCc1c(COC(=O)NC)c2n(c1C)-c1ccc(OC)cc1CCC2 | -32
61 | O=C(NNc1ccccc1)c1ccc(Cl)c(Cl)c1 | -1
62 | Cc1ccc(CC2(OCCN(C)C)CCC(C(C)(C)C)CC2)cc1 (stereo not given) | 14
63 | C[C@]12CC[C@H](O)CC1=CC[C@@H]1C2CC[C@]2(C)C(=O)NC(=O)CC12 (stereo not given in full) | -41
64 | CCCC/C=C/C(C)(C(=O)OCC)C(=O)OCC | -4
65 | CCc1c(Cl)c(C)cc(O)c1Cl | 19
66 | O=C(/C=C(/c1ccccc1)N1CCCCC1)c1ccccc1 | -3
67 | CCCC(=O)Oc1ccc(/C=N/NC(N)=S)nc1 | -1
68 | CCc1nc2ccc(NCCN(C)C)c3c(=O)c4ccccc4n1c23 | 37
69 | COc1c(O)c(C=O)c(Br)c(C=O)c1O | -2
70 | Cc1nc2ccccc2nc1NNc1ccccc1 | 4

Source: PubChem BioAssay (NCI)
